Assay outcomes (PubChem)
NALP3 yeast inh – NALP3 inflammasome inhibitors in reconstituted yeast, primary screen, luminescence, uHTS; Yeast reconstituted NLRP3/ASC/caspase-1, beta-gal luminescence, 24 h; inhibition, % at 10 µM; actives 0.39% (n = 330,000); AID 2825, 2010;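 active means inhibition of 50% or more; inactive means inhibition below 50%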;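 further: plate controls were induced DMSO wells for no effect and uninduced yeast grown without galactose for full effect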
tim10-1 inh – growth inhibitors of tim10-1 mutant yeast, primary screen, luminescence, uHTS | S. cerevisiae tim10-1 ts strain growth, BacTiter-Glo, 24 h | inhibition, % at 20 µM | actives 2.2% (n = 330,000) | AID 463190, 2010;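 active means inhibition of at least 40%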;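 further: mutant grown at 25 °C; 0% = DMSO wells with yeast and 100% = wells holding no yeast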
tim23-1 inh – growth inhibitors of tim23-1 mutant yeast, primary screen, luminescence, uHTS; S. cerevisiae tim23-1 growth, BacTiter-Glo luminescence, 24 h; inhibition, % at 20 µM; actives 1.3% (n = 330,000); AID 463212, 2010;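 active means growth inhibition of the mutant yeast at or above 50%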;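 further: temperature-sensitive mutant grown at 25 °C; plate controls were DMSO-treated mutant yeast for no effect and medium wells lacking yeast for full effect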
TIM10 inh – growth inhibitors of isogenic TIM10 control yeast, primary screen, counter-screen for tim10-1 yeast inhibitor project, luminescence, uHTS | actives 1.4% (n = 330,000) | S. cerevisiae TIM10 strain growth, BacTiter-Glo luminescence, 24 h | inhibition, % at 10 µM | AID 463195, 2010;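 active means inhibition of 40% or more at the single tested concentration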;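 further: wild-type TIM10 isogenic control strain grown at permissive 25 °C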
PfHsp90 set2 – growth inhibition of PfHsp90-expressing yeast, primary screen, antimalarial PfHsp90 inhibitor project, S. cerevisiae, BacTiter-Glo luminescence, single point, set 2; actives 0.32% (n = 310,000); inhibition, % at 9.4 µM; BacTiter-Glo ATP, 48 h; yeast lacking PDR1 and PDR3 efflux regulators;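 active means every replicate shows inhibition above about 80%, whatever the replicate mean, limit read from the data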;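 further: 0% = DMSO neutral controls and 100% = 20 µM radicicol positive controls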
SKKanGAS inh – S. pyogenes SKKanGAS growth inhibitors in kanamycin, primary screen, streptokinase expression inhibitor project, SKKanGAS strain, BacTiter-Glo luminescence | 6 h | inhibition, % at 7.5 µM | actives 1.3% (n = 300,000);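 active means mean replicate score, as percent of positive control median, at least 50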;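 further: strain carries kanamycin resistance gene driven by streptokinase promoter and grows in 40 µg/ml kanamycin; loss of luminescence reflects streptokinase promoter inhibition or plain growth inhibition; 0% = median of DMSO wells and 100% = positive control at its reference dose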
tim10-1 conf – growth inhibitors of tim10-1 mutant yeast, confirmation, single concentration, luminescence, S. cerevisiae; shares compounds with tim10-1 inh; S. cerevisiae tim10-1 ts strain growth, BacTiter-Glo, 24 h; AID 463213, 2010; inhibition, % at 20 µM; actives 56% (n = 7,400);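 active means inhibition of yeast growth at or above a set limit in either of two repeat tests at 20 µM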;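 further: tim10-1 mutant grown at permissive 25 °C to find synthetic lethal compounds; 0% = DMSO yeast wells and 100% = medium wells without yeast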
tim10 confirm – growth inhibitors of wild-type TIM10 yeast, confirmation, counter-screen for tim10-1 synthetic lethality project, single concentration, luminescence, S. cerevisiae. actives 63% (n = 4,600). inhibition, % at 10 µM. S. cerevisiae tim10 strain growth, BacTiter-Glo luminescence, 24 h. shares compounds with TIM10 inh. AID 463215, 2010;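 active means inhibition of yeast growth at or above a set limit in either of two replicates at 10 µM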;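 further: this counterscreen used the strain with wild-type TIM10; 0% = yeast with DMSO and 100% = medium wells lacking yeast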
tim23-1 confirm – tim23-1 mutant yeast growth inhibitors, confirmation, luminescence, single concentration; AID 463218, 2010; shares compounds with tim23-1 inh; inhibition, % at 20 µM; actives 83% (n = 4,400); S. cerevisiae tim23-1 growth, BacTiter-Glo luminescence, 24 h;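 active means inhibition above about 39% in either of two replicate wells at 20 µM, limit read from the data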;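 further: temperature-sensitive tim23-1 mutant grown at 25 °C; 0% = DMSO wells with yeast and 100% = medium wells without yeast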
The depositor's hits bear a star; ? = inconclusive; / = not tested or not shown. Only some compounds are listed: those with a hit (about 4.6% of all), similar ones and a draw of the others.

SMILES	NALP3 yeast inh	tim10-1 inh	tim23-1 inh	TIM10 inh	PfHsp90 set2	SKKanGAS inh	tim10-1 conf	tim10 confirm	tim23-1 confirm
COc1ccccc1N1CCN(C(=O)c2cc3c(C)nc4ccccc4c3o2)CC1	22	49*	54*	18	-9	27	16	/	33
CC1CCCCC1NC(=O)/C(C#N)=C/c1ccccc1F (stereo not given)	21	89*	84*	85*	121*	9	87*	88*	84*
Cc1cnc(C(=O)OCC(=O)Nc2cc(S(=O)(=O)N3CCOCC3)ccc2Cl)cn1	5	13	17	-1	2	/	/	/	/
O=C(Nc1cccc(S(=O)(=O)NC2=NCCC2)c1)C1CC(=O)N(c2ccc3c(c2)OCCO3)C1 (stereo not given)	17	-1	4	-3	/	28	/	/	/
Cc1cc(C)n(CC(O)Cn2c3ccc(Cl)cc3c3cc(Cl)ccc32)c(=O)n1 (stereo not given)	8	57*	54*	61*	-5	17	54*	56*	47*
O=C(Cc1ccc(Br)cc1)Nc1ccc(Cl)cc1	28	-4	7	-13	-21	5	/	/	/
CC(=O)c1ccccc1Oc1nc(CN2CCOCC2)nc2scc(-c3cccs3)c12	10	28	4	30	-59	1	/	/	/
O=C(O)/C(=C\c1ccccc1OC(F)F)Sc1nnc(-c2ccc(F)cc2)o1	-22	71*	70*	59*	-14	7	75*	68*	71*
O=C1C(SCCO)=C(SCCO)C(=O)c2ccccc21	32	86*	80*	52*	-6	/	93*	38*	75*
CC1(S(=O)(=O)O)CC(=O)c2ccccc2C1=O (stereo not given)	-7	41*	67*	32	-13	23	28	/	63*
CC1CC(C)CN(c2ccc(-n3cnnn3)cc2[N+](=O)[O-])C1 (stereo not given)	20	17	41	-2	13	6	/	/	/
COC(C/C=C\C(=O)[C@@H](C)OCc1ccccc1)OC	17	41*	52*	30	/	-3	29	/	45*
Cc1cccnc1NC(=O)Cn1nc(-c2ccccc2)oc1=S	28	4	14	-25	6	-3	/	/	/
COc1ccc(C2CC2/C(C)=N/OC(=O)c2ccc(F)cc2)cc1 (stereo not given)	25	49*	77*	84*	1	6	23	92*	61*
O=C(CC1Nc2ccccc2NC1=O)Nc1cc(Cl)cc(Cl)c1 (stereo not given)	20	79*	64*	41*	/	25	-2	-32	15
COc1cc2nc(SCc3ccc(Cl)cc3Cl)n(Cc3cccs3)c(=N)c2cc1OC	10	23	16	28	21	4	/	/	/
CCC(C(=O)NCCCN1CCCC1=O)n1c2ccccc2c2nc(=O)cc(C)n21 (stereo not given)	21	-8	-10	5	3	?	/	/	/
COc1ccccc1N1CCN(C(=O)Nc2ccc(F)c(Cl)c2)CC1	17	36	30	29	18	11	/	/	/
Cc1ccc(S(=O)(=O)N2CCN(Cc3ccccc3C(F)(F)F)CC2)cc1	20	13	16	-11	/	-13	/	/	/
CCOc1ncccc1C(=O)OCC(=O)NCCc1ccc(S(N)(=O)=O)cc1	20	-16	-6	6	0	/	/	/	/
Cc1ccc2occ(C(=O)c3ccco3)c(=O)c2c1	8	42*	71*	49*	-58	2	23	29	51*
COc1ccccc1-n1cnc2cc(NCc3cccs3)ccc21	18	45*	56*	45*	30	19	27	-18	71*
OC(c1ccccc1)c1ccncc1 (stereo not given)	1	-8	-3	-2	-7	1	/	/	/
C[C@H](NC(=O)c1ccc(Cl)cc1)C(=O)OCn1nnc2ccccc2c1=O	-8	-12	7	-29	/	/	/	/	/
COc1ccc(C(=O)ON=C2CCN(c3ccc([N+](=O)[O-])cc3)CC2)cc1	22	58*	54*	64*	-29	3	48*	65*	71*
SMILES	NALP3 yeast inh	tim10-1 inh	tim23-1 inh	TIM10 inh	PfHsp90 set2	SKKanGAS inh	tim10-1 conf	tim10 confirm	tim23-1 confirm
N#C/C(=C\c1c(F)cccc1Cl)C(=O)NC1CC1	27	74*	85*	61*	-45	1	61*	66*	81*
CC(=O)Nc1ccc(C(=O)COC(=O)c2ccco2)c(F)c1	-7	-4	-9	-2	26	/	/	/	/
O=Cc1ccc(Sc2nnc(-c3ccccc3)o2)c([N+](=O)[O-])c1	23	48*	55*	42*	9	-6	35*	18	58*
Cc1ccc(/C(N)=N/OC(=O)c2cccs2)cc1	9	48*	73*	80*	0	-14	60*	88*	24
CCn1c(NN)nc2sc3c(c2c1=O)CCC3	1	-18	-16	-6	1	/	/	/	/
Oc1c(Br)cc(Br)cc1/C=N/c1nccs1	13	46*	75*	29	57	/	34*	/	90*
CCOc1ccc(-n2cc(-c3ccccc3)c3c(=S)nc[nH]c32)cc1	-14	70*	64*	45*	-39	77*	33*	47*	34
CCOC(=O)C1CCCN(C(=S)NC(=O)c2cc(Br)ccc2Cl)C1 (stereo not given)	20	40*	55*	37	6	/	28	/	44*
Cc1nc2ccccn2c1C(=O)N/N=C/c1cc(C)n(-c2ccc(Br)cc2)c1C	-2	44*	60*	31	12	23	22	/	41*
COc1ccc(C(OC(=O)c2ccco2)C(=O)NC(C)(C)C)cc1OC (stereo not given)	/	/	/	/	7	/	/	/	/
O=C(NCc1ccc(Cl)cc1)N1CCN(S(=O)(=O)c2ccccc2)CC1	5	12	19	-1	-10	-2	/	/	/
COc1cccc2cc(C(=O)CS(=O)(=O)c3ccc(C)cc3)c(=O)oc12	9	33	37	-4	-16	-6	/	/	/
Cc1ccc2nc(-c3ccncc3)c(NC3CCCC3)n2c1	7	8	25	-2	-24	-14	/	/	/
